The list is not random: actives were taken first. Their share in the collection is about 4.3%.
ADAM10 inh – human ADAM10 inhibitors, primary screen, biochemical, QFRET, HTS; inhibition, % at 7 µM; recombinant ADAM10, EDANS/DABCYL FRET peptide cleavage, 3 h; 370,000 tested, 0.62% active; AID 720582, 2013; Disintegrin and metalloproteinase domain-containing protein 10 (Homo sapiens), O14672;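 active = inhibition above a per-campaign cutoff equal to the mean of compounds falling between control-based bounds plus 3 SD, cut at about 20% in these data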;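 note: 0% = DMSO wells while the 100% control is not disclosed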
GRIN3A LBD mod – binders of NR3A ligand-binding domain, primary screen, biophysical, differential scanning fluorimetry, uHTS; Glutamate receptor ionotropic, NMDA 3A (GRIN3A) ligand-binding domain; NR3A LBD differential scanning fluorimetry, Tm shift; 0% = protein alone, 100% = glycine-bound protein; Tm shift relative to glycine control, % at 25 µM; 340,000 tested, 2.5% active; AID 1259313, 2017;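 active = melting temperature shift of at least 10% of the positive control shift, at one fixed dose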
ADAM17 inh – ADAM17 inhibitors, primary screen, biochemical, QFRET; Disintegrin and metalloproteinase domain-containing protein 17 (Homo sapiens), P78536; recombinant ADAM17, EDANS/DABCYL FRET peptide cleavage; inhibition, % at 6.95 µM; 370,000 tested, 0.83% active; AID 720648, 2013;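 active = inhibition above the mean of compounds lying between control limits plus 3 SD, set per campaign, cut at about 8.5% in these data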;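 note: 0% = DMSO-only wells as the low control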
FAS TE block – FAS thioesterase domain inhibitors, primary screen, biochemical, fluorescence intensity, uHTS; Fatty acid synthase (Homo sapiens), P49327; recombinant FAS-TE, OMFH fluorogenic substrate, fluorescence endpoint; inhibition, % at 15 µM; 360,000 tested, 0.67% active; AID 602261, 2012;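 active = compounds whose normalised, plate-corrected inhibition of enzyme fluorescence in the single-dose primary screen is 50% or more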;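 note: 0% = DMSO with enzyme and 100% = substrate without enzyme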
HGIII-sPLA2 inh – human group III sPLA2 inhibitors, primary screen, biochemical, QFRET, BODIPY PC-A2 liposome substrate | Group 3 secretory phospholipase A2 (Homo sapiens), Q9NZ20 | QFRET BODIPY PC-A2 liposome hydrolysis, fluorescence | inhibition, % at 12.2 µM | 370,000 tested, 0.56% active;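 active = inhibition above mean plus 3 SD of compounds lying within the high and low control bounds, cut at about 19% in these data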;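 note: 0% = median of test compound wells and 100% = no enzyme DMSO wells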
* hit, by the source's call.

For Cc1cccc(C(=O)Oc2ccccc2/C=N/Nc2ccc([N+](=O)[O-])cc2)c1 the results were ADAM10 inh -7, GRIN3A LBD mod 14*, ADAM17 inh -1, FAS TE block 29 and HGIII-sPLA2 inh -2.
`CCCCNc1cccc2c1S(=O)(=O)N[C@@H](CC(C)C)CO2` gave ADAM10 inh -4, ADAM17 inh 0 and HGIII-sPLA2 inh 2.
Screening COc1ccccc1N1CCN(S(=O)(=O)c2ccc3c(c2)oc(=O)n3C)CC1 returned ADAM10 inh -1, GRIN3A LBD mod 1, ADAM17 inh -5, FAS TE block 17 and HGIII-sPLA2 inh -1.
For CCOc1ccc(NC(=O)Nc2ccc3c(c2)N(C)C(=O)CS3)cc1 the results were ADAM10 inh -5, GRIN3A LBD mod 18*, ADAM17 inh 0, FAS TE block 4 and HGIII-sPLA2 inh -10.
For COc1ccc(OC)c(NC(=O)c2cc3oc4ccccc4c3cc2O)c1 the results were ADAM10 inh -11, GRIN3A LBD mod 130*, ADAM17 inh -7, FAS TE block 1 and HGIII-sPLA2 inh -9.
For CC(C)(C)c1ccc(-c2nnc(SCC(=O)c3ccc([N+](=O)[O-])cc3)n2-c2ccc(Cl)cc2)cc1 the results were ADAM10 inh 6, ADAM17 inh 2 and HGIII-sPLA2 inh -11.
Screening CN(CC(=O)NC1CC(C)(C)NC(C)(C)C1)S(=O)(=O)c1ccc(Br)cc1 returned ADAM10 inh -4, GRIN3A LBD mod 13*, ADAM17 inh -4, FAS TE block -6 and HGIII-sPLA2 inh 5.
`CCOc1cc(-c2sc(Nc3ccc(CC)cc3)n[n+]2-c2ccccc2)ccc1OC` gave ADAM10 inh 7, GRIN3A LBD mod 1, ADAM17 inh -4, FAS TE block -122 and HGIII-sPLA2 inh 15.
`O=C(NCCc1nc2ccccc2n1CCOc1ccc2cccnc2c1)C1CCCCC1` gave ADAM10 inh 0, ADAM17 inh -2 and HGIII-sPLA2 inh -7.
`Cc1ccc(-c2c(C(=O)NCc3ccc(F)cc3)oc(=O)c3ccccc23)cc1` gave ADAM10 inh 12, GRIN3A LBD mod 14*, ADAM17 inh 1, FAS TE block 30 and HGIII-sPLA2 inh -11.
For O=C(Nc1ccc(OC(F)(F)F)cc1)Oc1ccccc1N1CCCCC1 the results were ADAM10 inh -2, GRIN3A LBD mod 13*, ADAM17 inh -2, FAS TE block 11 and HGIII-sPLA2 inh -5.
Screening O=C(Nc1ccc(F)cc1F)C1CCN(c2nnc(-n3cccc3)s2)CC1 returned ADAM10 inh 5, ADAM17 inh 2 and HGIII-sPLA2 inh -3.
O=C(c1cc(F)ccc1F)N1CCC(Oc2cccnc2)CC1 was read as ADAM10 inh -2, ADAM17 inh -1 and HGIII-sPLA2 inh -6.
Screening Brc1ccc(-c2csc(Nc3nc(-c4ccc(Br)cc4)cs3)n2)cc1 returned ADAM10 inh -9, GRIN3A LBD mod 32*, ADAM17 inh -1, FAS TE block 22 and HGIII-sPLA2 inh 13.
For COC(=O)[C@@]12CCCCC=C1N(CCc1ccc(Cl)cc1)C(=O)[C@H]2CC(=O)NCCc1ccccc1OC the results were ADAM10 inh -4, ADAM17 inh -3 and HGIII-sPLA2 inh 0.
COc1ccc(C(=O)Nc2ccncc2)cc1S(=O)(=O)N1CCOCC1 was read as ADAM10 inh -10, GRIN3A LBD mod -1, ADAM17 inh 0, FAS TE block -6 and HGIII-sPLA2 inh 8.
`Cc1ccc(OCCCN(C)C)c(Br)c1` gave ADAM10 inh -6, GRIN3A LBD mod 0, ADAM17 inh -3, FAS TE block -4 and HGIII-sPLA2 inh 7.
